Laboratory results reported in PubChem BioAssay (Tox21).
Results filed as inconclusive are left out. Where a call stands in place of a potency, no number is given. Unmarked numbers belong to inactive results. Active and inactive are the calls of the source. Unless noted, calls follow the shape of the dose curve; as a rule, active = well fitted curve in the direction sought with a large enough effect in the repeat runs; inconclusive = weak or mixed curves; inactive = no such curve, though single readings can be large; an effect the other way counts as inactive or inconclusive.

Legend:
[1] = qHTS assay to identify small molecule agonists of the RXR signaling pathway - cell viability counter screen (AID 1159529); also: series mostly up to about 77 µM; nearly all actives have a fitted effect of over 50% in size
Outline: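 CellTiter-Glo luminescence gave viability in the wells also read for beta-lactamase. Cells (RXR-alpha-UAS-bla HEK 293T, 2% charcoal-stripped FBS medium) had 5 hr plating, then 16 hr compound exposure at 37 C; tetraoctyl ammonium bromide served as positive control.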

[2] = qHTS assay to identify small molecule antagonists of the retinoid acid receptor (RAR) signaling pathway - cell viability counter screen (AID 1159551); also: nearly all actives have a fitted effect of over 35% in size
Outline: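 In this counter screen, the RARE-luciferase line C3RL4 was exposed for 6 h at 37 C and 5% CO2 to compounds with retinol at 1 uM final. Cellular ATP, read by luminescence, served as the viability measure.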

[3] = qHTS assay to identify small molecule antagonists of the retinoic acid receptor (RAR) signaling pathway (AID 1159552; also: nearly all actives have a fitted effect of over 50% in size)
Outline: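 Luminescent RARE reporter read-out in C3RL4 cells: 6 hr co-treatment at 37 C of test compounds with retinol at 1 uM final. Cells plated overnight beforehand; luciferase reagent incubated 30 min at room temperature before reading.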

[4] = qHTS assay to identify small molecule agonists of the retinoic acid receptor (RAR) signaling pathway (AID 1159553); also: potency is read from the fitted curve at half-maximal effect
Outline: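 In this cell-based screen, 1,000 C3RL4 cells per well were cultured overnight, dosed with test chemicals in DMSO for 6 hr, and assessed for RARE luciferase luminescence.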

[5] = qHTS assay to identify small molecule antagonists of the estrogen related receptor (ERR) signaling pathway from Tox21 library - cell viability counter screen (AID 1224834); also: nearly all actives have a fitted effect of over 30% in size
Outline: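 Counter screen run in ERR cells (2,000 cells/well): cells pre-incubated 6 h, then treated with compounds for 17.5 h at 37 C. Fluorescence was read 30 min after CellTiter-Fluor addition.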

[6] = biological target: Luciferin 4-monooxygenase (Photinus pyralis) (UniProt P08659); assay: qHTS assay to identify small molecule inhibitors of firefly luciferase (AID 1224835); also: nearly all actives have a fitted effect of over 25% in size; also: potency is read from the fitted curve at half-maximal effect
Outline: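 Biochemical qHTS: compounds run as interplate titrations against purified firefly enzyme, with D-luciferin and ATP each at its KM concentration. Light output recorded by CCD imaging.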

[7] = qHTS assay to identify small molecule agonists of the constitutive androstane receptor (CAR) signaling pathway - cell viability counter screen (AID 1224836); also: nearly all actives have a fitted effect of over 45% in size; also: potency is read from the fitted curve at half-maximal effect
Outline: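 Cell viability multiplexed with the CAR agonist screen: CellTiter-Fluor fluorescence after 23 hr at 37 C. HepG2-CYP2B6-hCAR cells got compounds at 15 concentrations with PK11195 at 0.75 uM final.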

[8] = qHTS assay to identify small molecule antagonists of the constitutive androstane receptor (CAR) signaling pathway - cell viability counter screen (AID 1224837); also: nearly all actives have a fitted effect of over 45% in size; also: potency is read from the fitted curve at half-maximal effect
Outline: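 CITCO at 50 nM final was added alongside compounds (15 concentrations) to double-stable hCAR/CYP2B6-2.2kb HepG2 cells. Following 23 hr at 37 C, cell viability was quantified by CellTiter-Fluor fluorescence intensity.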

[9] = biological target: Nuclear receptor subfamily 1 group I member 3 (Homo sapiens) (UniProt Q14994); assay: qHTS assay to identify small molecule antagonists of the constitutive androstane receptor (CAR) signaling pathway (AID 1224838); also: nearly all actives have a fitted effect of over 40% in size
Outline: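 Inhibition of CITCO-driven (50 nM final) CYP2B6 reporter expression is measured in HepG2 cells stably carrying hCAR. Fifteen compound concentrations are applied for 24 h at 37 C, followed by luciferase luminescence.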

[10] = qHTS assay to identify small molecule antagonists of the estrogen related receptor signaling pathway with the pleiotropic PPARgamma coactivator (PGC) from Tox21 10K library - cell viability counter screen (AID 1224840; active = well fitted cell-killing curve with a large enough effect in the repeat runs, not every such curve was filed as active; also: nearly all actives have a fitted effect of over 40% in size)
Outline: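 Readout: fluorescence intensity from CellTiter-Fluor after 30 min at 37 C/5% CO2. Preceded by 17.5 h treatment of PGC/ERR cells with DMSO-dissolved compounds, added 6 h post-seeding.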

[11] = qHTS assay to identify small molecule antagonists of the estrogen related receptor signaling pathway with the pleiotropic PPARgamma coactivator (PGC) from Tox21 10K library (AID 1224841; call rule not given here; also: series mostly up to about 92 µM; actives are mostly falling curves and most rising ones were filed inactive; nearly all actives have a fitted effect of over 50% in size)
Outline: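 One-Glo luminescence, measured after half an hour at room temperature, quantified reporter output of PGC/ERR cells. These had been plated at 2,000 per well, incubated 6 h, dosed with compounds in DMSO, then kept 18 h at 37 C.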

[12] = qHTS assay to identify small molecule agonists of the estrogen related receptor signaling pathway with the pleiotropic PPARgamma coactivator (PGC) from Tox21 10K library (AID 1224842); also: nearly all actives have a fitted effect of over 15% in size
Outline: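 PGC/ERR reporter cell line, 2,000 cells per well, incubated 6 h at 37 C before 23 nL compound in DMSO was added. After 18 h at 37 C, One-Glo luminescence read following 30 min at room temperature.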

[13] = qHTS assay to identify small molecule antagonists of the estrogen related receptor (ERR) signaling pathway - cell viability counter screen (AID 1224818); also: series mostly up to about 46 µM
Outline: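 Viability of ERR cells, CellTiter-Fluor fluorescence; 17.5 h compound exposure at 37 C, DMSO vehicle; 30 min reagent incubation at 37 C/5% CO2.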

[14] = qHTS assay to identify small molecule antagonists of the estrogen related receptor signaling pathway with the pleiotropic PPARgamma coactivator (PGC) cell viability counter screen (AID 1224822; also: series mostly up to about 46 µM)
Outline: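 17.5 h compound treatment of PGC/ERR cells at 37 C; readout CellTiter-Fluor fluorescence; run alongside the PGC/ERR antagonist screen to flag cytotoxic compounds.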

[15] = biological target: Retinoic acid receptor RXR-alpha (Homo sapiens) (UniProt P19793); assay: qHTS assay to identify small molecule agonists of the RXR signaling pathway (AID 1159527; calls by dose curve; also: nearly all actives have a fitted effect of over 35% in size)
Outline: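 Agonist-mode beta-lactamase reporter assay: HEK 293T RXR-alpha-UAS-bla cells treated 16 hr at 37 C with compounds, 9-cis retinoic acid as positive control. LiveBLAzer FRET substrate, 405 nm excitation, 460/530 nm emission.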

[16] = biological target: Nuclear receptor subfamily 1 group I member 3 (Homo sapiens) (UniProt Q14994); assay: qHTS assay to identify small molecule agonists of the constitutive androstane receptor (CAR) signaling pathway (AID 1224839); also: nearly all actives have a fitted effect of over 15% in size; also: potency is read from the fitted curve at half-maximal effect
Outline: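 Luminescent ONE-Glo read-out after 24 hr, 37 C exposure of double-stable HepG2-CYP2B6-hCAR reporter cells to a 15-point compound series, in the presence of 0.75 uM PK11195 (final).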

[17] = qHTS assay to identify small molecule antagonists of the estrogen related receptor (ERR) signaling pathway (AID 1224819;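 also: luminescence from an ERR-driven luciferase reporter measured with One-Glo reagent; series mostly up to about 46 µM; nearly all actives have a fitted effect of over 50% in size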)
Outline: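 Seed ERR cells 2,000/well; rest 6 h at 37 C/5% CO2; pin compounds in DMSO; incubate 18 h at 37 C; add One-Glo; wait 30 min at room temperature; measure luminescence.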

[18] = qHTS assay to identify small molecule agonists of the estrogen related receptor (ERR) signaling pathway (AID 1224820)
Outline: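 Luminescence readout (One-Glo, 30 min RT) from NTP-supplied ERR cell line exposed to compounds for 18 h at 37 C. Cells seeded 2,000 per well and pre-incubated 6 h before pin-tool compound transfer.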

[19] = test system: estrogen-related receptor alpha (ERRalpha) with PGC-1alpha coactivator, human; assay: qHTS assay to identify small molecule antagonists of the estrogen related receptor signaling pathway with the pleiotropic PPARgamma coactivator (PGC) (AID 1224821; calls by dose curve)
Outline: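 PGC/ERR reporter cells; 6 h pre-incubation 37 C/5% CO2; pin-tool compound in DMSO, 18 h 37 C; One-Glo added, 30 min RT; luminescence read. qHTS antagonist mode.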

[20] = qHTS assay to identify small molecule agonists of the estrogen related receptor signaling pathway with the pleiotropic PPARgamma coactivator (PGC) (AID 1224823)
Outline: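 Luminescence readout (One-Glo, 30 min RT) from PGC/ERR cell line treated 18 h at 37 C with pin-tool-delivered DMSO compound solutions; cells plated 6 h before dosing. Quantitative HTS format.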

Sequence of Nuclear receptor subfamily 1 group I member 3 (Homo sapiens) (Q14994 whole entry, looked up): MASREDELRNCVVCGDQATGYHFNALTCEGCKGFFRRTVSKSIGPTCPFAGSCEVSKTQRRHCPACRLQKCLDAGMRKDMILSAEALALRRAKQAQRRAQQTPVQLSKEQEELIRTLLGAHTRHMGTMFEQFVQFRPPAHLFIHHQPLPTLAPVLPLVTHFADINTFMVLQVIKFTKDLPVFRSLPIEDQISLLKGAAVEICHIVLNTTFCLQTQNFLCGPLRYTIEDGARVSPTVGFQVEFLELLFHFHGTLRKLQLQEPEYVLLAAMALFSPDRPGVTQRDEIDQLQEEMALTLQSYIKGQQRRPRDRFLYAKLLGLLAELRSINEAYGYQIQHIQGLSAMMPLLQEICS
Sequence of Luciferin 4-monooxygenase (Photinus pyralis) (P08659 whole entry, looked up): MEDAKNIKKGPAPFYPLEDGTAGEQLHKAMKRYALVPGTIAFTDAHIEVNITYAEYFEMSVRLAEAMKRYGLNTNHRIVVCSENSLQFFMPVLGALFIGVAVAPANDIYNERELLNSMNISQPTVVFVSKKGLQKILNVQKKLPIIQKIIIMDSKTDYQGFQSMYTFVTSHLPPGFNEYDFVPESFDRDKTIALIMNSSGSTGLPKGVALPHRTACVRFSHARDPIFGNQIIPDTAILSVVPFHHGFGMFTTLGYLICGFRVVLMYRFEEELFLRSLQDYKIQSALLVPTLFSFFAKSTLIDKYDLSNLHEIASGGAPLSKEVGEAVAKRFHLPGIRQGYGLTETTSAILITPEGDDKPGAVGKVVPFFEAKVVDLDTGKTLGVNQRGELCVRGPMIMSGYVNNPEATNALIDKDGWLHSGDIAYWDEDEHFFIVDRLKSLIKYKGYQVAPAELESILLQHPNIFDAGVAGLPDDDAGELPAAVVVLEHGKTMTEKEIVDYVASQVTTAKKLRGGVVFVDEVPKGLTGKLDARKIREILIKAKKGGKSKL
Sequence of Retinoic acid receptor RXR-alpha (Homo sapiens) (P19793 whole entry, looked up): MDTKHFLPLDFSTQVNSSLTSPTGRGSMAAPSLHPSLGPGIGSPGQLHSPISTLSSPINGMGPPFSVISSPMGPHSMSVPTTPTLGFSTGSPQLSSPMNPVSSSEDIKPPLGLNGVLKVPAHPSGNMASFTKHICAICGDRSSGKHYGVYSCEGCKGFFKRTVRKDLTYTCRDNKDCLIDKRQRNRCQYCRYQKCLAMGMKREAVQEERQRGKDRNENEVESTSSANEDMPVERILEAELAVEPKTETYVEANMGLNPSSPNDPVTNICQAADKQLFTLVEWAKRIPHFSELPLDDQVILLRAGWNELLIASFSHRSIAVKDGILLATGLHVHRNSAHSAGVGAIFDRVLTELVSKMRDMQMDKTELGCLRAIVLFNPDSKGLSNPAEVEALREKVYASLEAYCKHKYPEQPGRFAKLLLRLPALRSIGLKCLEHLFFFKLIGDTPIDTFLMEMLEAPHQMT

Row | Structure (SMILES) | Potency [1] | outcome [2] | Potency [3] | Potency [4] | Potency [5] | Potency [6] | Potency [7] | Potency [8] | Potency [9] | Potency [10] | Potency [11] | Potency [12] | outcome [13] | outcome [14] | Potency [15] | Potency [16] | outcome [17] | outcome [18] | outcome [19] | outcome [20]
1 | CC(=O)N[C@@H](CC(C)C)C(=O)O | inactive | inactive | inactive | inactive | inactive | inactive | inactive | inactive | inactive | inactive | inactive | inactive | – | – | – | – | – | – | – | –
2 | Cc1nnc(SCC2=C(C(=O)O)N3C(=O)[C@@H](NC(=O)Cn4cnnn4)[C@H]3SC2)s1 | inactive | inactive | inactive | inactive | inactive | inactive | inactive | inactive | – | inactive | – | – | inactive | inactive | – | – | – | – | – | –
3 | Cc1cccc(C)c1NC(=O)CN1CCCCCC1 | inactive | – | – | – | inactive | inactive | inactive | inactive | inactive | inactive | inactive | – | – | – | inactive | inactive | – | – | – | –
4 | O=C1CCN(c2ccccc2)N1 | inactive | – | inactive | inactive | – | inactive | inactive | inactive | inactive | inactive | inactive | – | – | – | inactive | – | – | – | – | –
5 | CO[C@@]1(NC(=O)CSCC#N)C(=O)N2C(C(=O)O)=C(CSc3nnnn3C)CS[C@@H]21 | inactive | inactive | inactive | inactive | inactive | inactive | inactive | inactive | inactive | inactive | – | – | inactive | inactive | – | inactive | – | – | – | –
6 | O=C1C=CC(=O)O1 | inactive | – | inactive | inactive | inactive | inactive | inactive | inactive | – | inactive | inactive | inactive | – | – | inactive | – | – | – | – | –
7 | Cc1cc2c(s1)Nc1ccccc1N=C2N1CCN(C)CC1 | – | inactive | inactive | inactive | – | inactive | 8.41 µM (active) | 3.35 µM (active) | inactive | inactive | inactive | inactive | – | – | inactive | inactive | – | – | – | –
8 | CNCCC(Oc1ccccc1OC)c1ccccc1 (stereo not given) | inactive | – | – | – | inactive | inactive | inactive | inactive | inactive | inactive | – | inactive | inactive | inactive | inactive | – | inactive | inactive | inactive | inactive
9 | CCN1CC(CCN2CCOCC2)C(c2ccccc2)(c2ccccc2)C1=O (stereo not given) | inactive | inactive | inactive | inactive | inactive | inactive | inactive | inactive | inactive | inactive | inactive | inactive | – | – | – | – | – | – | – | –
10 | CC(C)CCCCCCc1ccc(OCCOCCO)cc1 | inactive | inactive | inactive | inactive | inactive | inactive | inactive | inactive | inactive | inactive | inactive | inactive | – | – | – | inactive | – | – | – | –
11 | O=C(C(Cl)Cl)N1CCOC12CCCCC2 | inactive | – | inactive | inactive | – | inactive | – | – | inactive | inactive | inactive | inactive | – | – | inactive | – | – | – | – | –
12 | CC(C)=CCC[C@](C)(O)[C@@H]1CC=C(C)CC1 | – | – | inactive | inactive | inactive | inactive | inactive | inactive | inactive | inactive | – | – | – | – | inactive | inactive | – | – | – | –
13 | OCCN1CCN(CCO)CC1 | inactive | inactive | inactive | inactive | inactive | inactive | inactive | inactive | inactive | inactive | – | – | – | – | – | inactive | – | – | – | –
14 | Cc1cc(S(=O)(=O)O)c(N)cc1Cl | inactive | inactive | inactive | inactive | inactive | inactive | inactive | inactive | inactive | inactive | – | – | – | – | – | inactive | – | – | – | –
15 | CCNCCO | inactive | inactive | inactive | inactive | – | inactive | inactive | inactive | – | inactive | – | – | – | – | – | – | – | – | – | –
16 | CN(C)Cc1ccccc1 | inactive | inactive | inactive | inactive | – | inactive | inactive | inactive | – | inactive | – | – | – | – | – | – | – | – | – | –
17 | Cc1ccccc1C(=O)Nc1ccc(C(=O)N2CCCC(O)c3cc(Cl)ccc32)c(C)c1 (stereo not given) | inactive | inactive | – | inactive | – | – | inactive | inactive | inactive | inactive | inactive | inactive | – | – | – | inactive | – | – | – | –
18 | NCCC(O)(P(=O)(O)O)P(=O)(O)O | inactive | inactive | inactive | inactive | inactive | – | inactive | inactive | inactive | inactive | inactive | – | – | – | – | – | – | – | – | –
19 | CC1=C(CC(=O)O)c2cc(F)ccc2/C1=C\c1ccc(S(C)(=O)=O)cc1 | inactive | – | inactive | inactive | inactive | inactive | inactive | inactive | inactive | inactive | inactive | – | inactive | inactive | – | – | inactive | inactive | inactive | inactive
20 | CCCCc1ccc2nc(NC(=O)OC)[nH]c2c1 | inactive | inactive | inactive | 8.41 µM (active) | – | 3.47 µM (active) | inactive | inactive | inactive | inactive | inactive | – | – | – | – | 5.96 µM (active) | – | – | – | –
21 | ClC(Cl)Cl | inactive | inactive | inactive | – | inactive | – | inactive | – | – | inactive | – | – | – | – | – | inactive | – | – | – | –
